PubChem BioAssay (NCI)
About 79,000 compounds went through this panel and 15% of them were active in at least one assay; those are over-represented in the sample as a whole. Activity calls are given as the source filed them. Cut-off read from the data, not from the text of the source: active = growth inhibition above about 70%; inactive = the rest.

Columns and labels:
[1] = NCI Yeast Anticancer Drug Screen. Data for the rad50 strain (AID 155);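 note: 0% = growth of vehicle-only cultures of the same strain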; details: S. cerevisiae rad50 strain growth inhibition; at 50.0 µM; active compounds read high
In short: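 A DNA repair-deficient yeast mutant serves as the test organism; compound-induced growth inhibition is calculated against vehicle-treated cells.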

[2] = NCI Yeast Anticancer Drug Screen. Data for the mec2-1 strain (AID 157); details: S. cerevisiae mec2-1 strain, at 50.0 µM, active compounds read high
In short: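 Each compound was tested on mec2-1 yeast, a strain altered in DNA damage repair or cell cycle control. Growth inhibition is reported relative to vehicle.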

[3] = NCI Yeast Anticancer Drug Screen. Data for the sgs1 mgt1 strain (AID 161);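 note: 0% = growth of cultures given vehicle only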; details: S. cerevisiae sgs1 mgt1 strain, at 50.0 µM, active compounds read high
In short: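 Genetically altered yeast, compound exposure, growth inhibition relative to vehicle.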

[4] = NCI Yeast Anticancer Drug Screen. Data for the cln2 rad14 strain (AID 165);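 note: 0% = growth equal to vehicle treated cultures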; details: S. cerevisiae cln2 rad14 strain, at 50.0 µM, active compounds read high
In short: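 Test compounds were added to cln2 rad14 yeast cultures; inhibition of growth was then determined by comparison with vehicle treatment.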

[5] = NCI Yeast Anticancer Drug Screen. Data for the bub3 strain (AID 167); details: S. cerevisiae bub3 mutant strain, at 50.0 µM, active compounds read high
In short: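 Inhibition values come from growth of compound-treated mutant yeast normalised to vehicle-treated controls.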

[6] = NCI Yeast Anticancer Drug Screen. Data for the mlh1 rad18 strain (AID 175); details: S. cerevisiae mlh1 rad18 strain growth inhibition; at 50.0 µM; active compounds read high
In short: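 Inhibition values reflect reduced growth of mutant yeast versus vehicle-treated controls following compound exposure; the mutations affect DNA damage repair.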

Measured: growth inhibition

CCCCCCC(/C=N/Nc1ccccn1)=C\c1ccccc1
inactive: [1] -5.05% | [2] -0.95% | [3] 2.55% | [4] -7.6% | [5] -4.1% | [6] -21.9%

CC(C)CCCC(C)C1CCC2C3CC([N+](=O)[O-])=C4CC(O[N+](=O)[O-])CCC4(C)C3CCC12C (configuration not stated)
inactive: [1] 50.4% | [2] 20.1% | [3] 37.1% | [4] 23.6% | [5] 1.95% | [6] 20.2%

OC1C=COC2COC(c3ccccc3)OC12 (configuration not stated)
inactive: [1] 4.1% | [2] -8.95% | [3] 6.1% | [4] -21.1% | [5] -5.4% | [6] 10.2%

NNC(=O)C(CSC(c1ccccc1)(c1ccccc1)c1ccccc1)NC(=O)OCc1ccccc1 (configuration not stated)
active: [1] 87.1% | [2] 86% | [3] 94.8% | [4] 83.6% | [5] 89% | [6] 95.2%

CCNC1C2(CCCCC2)NC(=O)C12CCCCC2 (configuration not stated)
inactive: [1] -43.4% | [2] -10.9% | [3] -1.1% | [4] 12.1% | [5] -7.05% | [6] 2.65%

NC(=O)CNC(=O)C(CO)NC(=O)OCc1ccccc1 (configuration not stated)
inactive: [1] 2.35% | [2] -10% | [3] 10.7% | [4] -6.2% | [5] -11.1% | [6] 0.3%

COc1cc2c[n+](C)c3c(c2cc1OC)Cc1cc2c(cc1-3)OCO2
inactive: [1] -27.5% | [2] -13.2% | [3] 1.8% | [4] 18.9% | [5] -14.7% | [6] 6.25%

Cc1cc2c(cc1C)-c1nn(-c3ccccc3)c(-c3ccc(Cl)cc3)c1CCO2
inactive: [1] 27.2% | [2] 1.35% | [3] -1.75% | [4] 17.9% | [5] -6.2% | [6] 3.65%

FC(F)(F)c1nc2ccccc2[nH]1
inactive: [1] 16.9% | [2] -1.4% | [3] 9.55% | [4] 14.8% | [5] -1.65% | [6] 13.3%

NC(=O)C(F)(F)c1ccccc1
inactive: [1] 2.3% | [2] -12.8% | [3] 14.8% | [4] 10.1% | [5] 21.4% | [6] 9.8%

C1C2CC3(CO3)C1C1OC21 (configuration not stated)
inactive: [1] -39.4% | [2] -13.8% | [3] -26.1% | [4] 3.85% | [5] -22.2% | [6] -10.8%

CC(C)CCCC(C)C1CCC2C3CC=C4CC(O[N+](=O)[O-])CCC4(C)C3CCC12C (configuration not stated)
inactive: [1] -24.8% | [2] -6% | [3] -17.1% | [4] -13.8% | [5] -5.15% | [6] 17.9%

CSc1cc(Cl)c(C)cc1S(=O)(=O)NC(=O)NNc1ccc(Cl)cc1
inactive: [1] 23.9% | [2] 11.2% | [3] 10.6% | [4] 7.55% | [5] -3.75% | [6] 51.6%

CS(=O)(=O)Nc1ccc(NS(C)(=O)=O)cc1
inactive: [1] 1.6% | [2] 17.5% | [3] 4.45% | [4] 1.75% | [5] 2.9% | [6] -13.2%

CC(=O)OC1COC(n2c(=S)n(-c3ccccc3)c(=O)c3cc(Br)ccc32)C(OC(C)=O)C1OC(C)=O (configuration not stated)
inactive: [1] 1.9% | [2] -5.4% | [3] 8.45% | [4] 15.8% | [5] -3.85% | [6] -11.9%

Cc1cc(O)cc(O)c1C(=O)O[C@]1(C)C(=O)C=C2C=C(/C=C/C(=O)O)OC=C2C1=O
inactive: [1] -2.6% | [2] -16.9% | [3] -9.95% | [4] 9.6% | [5] -13.5% | [6] -3.9%

COc1ccc(C(C#N)CC(=O)c2ccccc2)cc1 (configuration not stated)
inactive: [1] 6.4% | [2] 10.9% | [3] 0.95% | [4] 4.45% | [5] -2.6% | [6] -8.35%

CCN(CC)CCC(=O)N1C/C(=C/c2ccccc2)C(=O)/C(=C\c2ccccc2)C1
inactive: [1] 47.4% | [2] 37.9% | [3] 12.8% | [4] 30.6% | [5] 13.2% | [6] 2.7%

NNC(=O)c1ccco1
inactive: [1] 27.2% | [2] -3.85% | [3] -14.3% | [4] 20.8% | [5] -2.1% | [6] 15.8%

CSc1nc(-c2ccc(C)cc2)c(C#N)c(=O)[nH]1
inactive: [1] 6.25% | [2] 4.9% | [3] -9.45% | [4] 24.2% | [5] 0.4% | [6] -55.9%

CC(=O)OC(OC(C)=O)c1ncccc1C(=O)OC(C)C
inactive: [1] -14.6% | [2] -13.2% | [3] -14.7% | [4] 10.8% | [5] -8.45% | [6] -21.7%

Oc1ccc(CCC2CCNCC2)cc1
inactive: [1] 7.75% | [2] 23.4% | [3] 7.7% | [4] -27.2% | [5] -11.1% | [6] -30.1%

O=C(Cc1ccccc1)c1ccccc1C(=O)NCc1ccccc1
inactive: [1] -5.8% | [2] -3.45% | [3] 1.1% | [4] -66.5% | [5] 14.9% | [6] -7.1%

Cc1ccc(-c2nnc(-c3cccc4ccccc34)o2)cc1
inactive: [1] 1.85% | [2] -31.9% | [3] 0.75% | [4] 4.1% | [5] -44.1% | [6] -8.05%

O=c1[nH]ncc2ccc([N+](=O)[O-])cc12
inactive: [1] 6.45% | [2] 7.9% | [3] -1.25% | [4] -1.25% | [5] -2.3% | [6] -6.8%

CCC1(C(Cl)(Cl)Cl)C=CC(=O)C=C1
inactive: [1] 13% | [2] 13.3% | [3] -1.85% | [4] 12.8% | [5] 4.7% | [6] -21.1%

CCN(C(=S)Nc1cccc(C(F)(F)F)c1)c1ccccc1
inactive: [1] 38.1% | [2] 22.9% | [3] 49% | [4] 13.9% | [5] 41% | [6] 22.6%

CCOc1cccc(/C=N/N=C2\C(=O)Nc3c(Cl)cc(Cl)cc32)c1O
inactive: [1] 22.2% | [2] 15.6% | [3] 39.9% | [4] 40.8% | [5] 34.1%
active: [6] 83.2%

OC(C(c1ccccc1)N1CCCCC1)C(O)(c1ccccc1)c1ccccc1 (configuration not stated)
inactive: [1] 12.2% | [2] -3.15% | [3] 22.6% | [4] 24.9% | [5] 6.2% | [6] -0.5%

O=C1CC(=O)c2cccc3cccc1c23
inactive: [1] 42.8% | [2] 22.7% | [3] 44.4% | [4] 7.35% | [5] 47.9% | [6] 27.1%

NCCCNCCS
inactive: [1] 19.6% | [2] 1.5% | [3] 22.6% | [4] 18.3% | [5] 2.5% | [6] 17.1%

CC(=O)N(C(C)=O)c1ccc2c3c(cccc13)CC2
inactive: [1] 0% | [2] -3.9% | [3] 2.6% | [4] -19.1% | [5] 8.1% | [6] -1.2%

COc1cc(C=O)cc(NC(C)=O)c1OC(C)=O
inactive: [1] 6.55% | [2] 0.3% | [3] 4.85% | [4] -4.85% | [5] 24.9% | [6] 9.95%

CC1C=CCC2C(=O)OC(=O)C12 (configuration not stated)
inactive: [1] 10.3% | [2] -1.65% | [3] -4.65% | [4] -3.8% | [5] -0.75% | [6] 15.6%

CCCCCCNC1=C(OC)C(=O)C(NCCCCCC)=C(OC)C1=O
inactive: [1] -7.4% | [2] 7.9% | [3] 2.1% | [4] -54.9% | [5] 8.5% | [6] -13.6%

O=C(Nc1ccc(F)cc1)Nc1cccc(C(=O)O)c1
inactive: [1] 20% | [2] 7.9% | [3] 6.4% | [4] 7.6% | [5] 22.4% | [6] 12.2%

COc1cc2c(cc1OC)C(c1ccc(N=Cc3ccc(N(C)C)cc3)cc1)N(C(=S)Nc1cc(Cl)ccc1Cl)CC2 (configuration not stated)
inactive: [1] 35.5% | [2] 5.15% | [3] 40.7% | [4] 21.7% | [5] 24.1% | [6] 26.9%
